The list is not random: actives were taken first. Their share in the collection is about 1.3%.
VHR inh abs – inhibitors of human VHR1 phosphatase (DUSP3); P51452; recombinant VHR phosphatase, pNPP absorbance; inhibition, % at 13.3 µM; 290,000 compounds, 0.52% hits; in the data active = inhibition above about 50%
Target sequence (P51452 whole entry, looked up): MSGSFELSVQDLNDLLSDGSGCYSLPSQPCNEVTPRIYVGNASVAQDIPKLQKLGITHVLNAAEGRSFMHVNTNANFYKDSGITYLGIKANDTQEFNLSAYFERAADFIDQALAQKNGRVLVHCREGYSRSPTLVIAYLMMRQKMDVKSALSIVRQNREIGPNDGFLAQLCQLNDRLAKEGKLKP
Mtb hypoxia inh – reduces hypoxia-regulated biosensor signal in M. tuberculosis. fluorescence inhibition, % (concentration not given with the values). M. tuberculosis hypoxia-regulated fluorescent reporter, fluorescence. 300,000 compounds, 0.1% hits; in the data active = fluorescence inhibition mostly above about 23%, no sharp cut-off; inactive = mostly below about 17%
SARS 3CLpro inh – SARS-CoV 3CLpro protease inhibition | P0C6X7 | recombinant SARS-CoV 3CLpro, quenched FRET peptide cleavage | inhibition, % at 6 µM | 290,000 compounds, 0.14% hits | AID 1706; in the data active = inhibition above about 12%
CCHFV vOTU inh – CCHFV vOTU protease inhibition. Pep-AMC fluorescence. inhibition, % at 11.5 µM. 370,000 compounds, 0.55% hits. AID 651958; in the data active = inhibition above about 30%; also: 0% = vehicle wells with enzyme and 100% = no enzyme wells
PriA SSB inh – inhibitors of Klebsiella pneumoniae PriA binding to SSB C-terminal tail. AlphaScreen SSBct-PriA binding, biotinylated peptide. inhibition, % at 33 µM. 430,000 compounds, 0.6% hits. AID 1272365; in the data active = inhibition mostly above about 37%, no sharp cut-off; inactive = mostly below about 20%;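 also: plate controls were negative control peptide for no effect and reference peptide for full effect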
* marks the source's active call; other numbers are inactive results; i = inactive; / = not tested or not shown; ! = not active in a repeat.

SMILES	VHR inh abs	Mtb hypoxia inh	SARS 3CLpro inh	CCHFV vOTU inh	PriA SSB inh
CCCN1CCCc2cc(CCNS(=O)(=O)c3ccc4c(c3)OCCO4)ccc21	/	/	/	/	67*
CC1(C)CC(NC(=O)Cc2ccc(Cl)cc2)CC(C)(C)N1	53*	2	1	-9	-6
Cc1oc(-c2ccccc2F)nc1CS(=O)(=O)CC(=O)NCCN1CCCC1	53*	-7	4	-8	-12
CN1CCN(c2cc(N3CCCC3)ccc2[N+](=O)[O-])CC1	/	/	/	/	59*
O=C(Nc1nnc(C2=COCCO2)o1)c1cc2ccccc2oc1=O	/	/	/	/	-1
CCOC(=O)C1CCN(c2ccc(S(=O)(=O)C(F)(F)F)cc2[N+](=O)[O-])CC1	/	/	/	/	35*
CN(c1ccccc1)S(=O)(=O)c1ccc(C(=O)Nc2nc(-c3ccccn3)cs2)cc1	/	/	/	/	52*
CSc1ncccc1C(=O)NC1CCCCCCC1	5	9	-3	0	-6
O=C(Cc1nnc(NC(=O)Nc2ccccc2)s1)NCc1ccccc1	58*	/	1	-7	-10
COc1ccccc1CN1CCCCC1c1cccnc1 (stereo not given)	13	5	3	-13	-14
CCCCCCNc1c([N+](=O)[O-])cc(C)cc1[N+](=O)[O-]	/	7	-5	-5	60*
Cc1cc(=O)[nH]c(NN=Cc2ccccn2)n1	/	14	/	/	83*
CCOC(=O)N1CCC(c2cc(=O)n3[nH]c(-c4ccccc4)cc3n2)CC1	15	9	0	-3	7
COc1ccccc1NS(=O)(=O)c1ccc(OC)c([N+](=O)[O-])c1	24	8	2	-9	-3
CCOc1ccc(CN2CCNC(=O)C2CC(=O)NCCc2ccccn2)cc1 (stereo not given)	7	1	-3	0	-4
CCCn1nnnc1NCc1c(Cl)cccc1Cl	18	-1	6	-6	-7
Cc1ccc(/C=N/NC(=O)Cc2c(F)cccc2Cl)s1	53*	/	-9	15	/
CCOC(=O)c1nn(-c2ccccc2Cl)c(=O)cc1OCC(=O)Nc1cccc(C(F)(F)F)c1	/	/	/	/	-11
Cc1ccc(C)c(Cn2nc(-c3cccs3)c3sc(N4CCOCC4)nc3c2=O)c1	/	/	/	/	-7
Oc1c(C(c2cccc(F)c2)N2CCc3ccccc3C2)sc2ncnn12 (stereo not given)	/	/	/	/	-4
O=C(NCCOc1ccc2nnc(-c3ccc(F)cc3)n2n1)C(F)(F)F	/	/	/	/	-9
COc1ccc(NC(=O)N(C)C[C@H]2OCCCC[C@@H](C)Oc3ccc(N(C)C)cc3C(=O)N([C@H](C)CO)C[C@@H]2C)cc1	/	/	/	0	/
O=C(Nc1ccccn1)c1ccc(C(=O)Nc2ccccn2)cc1	8	0	0	/	8
NC(=O)NN=Cc1cn(CC(=O)Nc2ccc(F)cc2)c2ccccc12	/	70*	/	/	/
CCCN1CCCc2ccccc21	6	1	-4	3	39*
SMILES	VHR inh abs	Mtb hypoxia inh	SARS 3CLpro inh	CCHFV vOTU inh	PriA SSB inh
CCCN1CCCc2cc(CCNS(=O)(=O)CC(C)C)ccc21	/	/	/	/	74*
Cc1ccc(S(=O)(=O)Nc2nc3ccccc3nc2N2CCN(c3ccccc3F)CC2)cc1	50*	/	3	14	-1
Nn1cnnc1NN=Cc1ccc(Cl)cc1Cl	/	3	/	/	0
Cc1ccc(NC(=O)CC(N)=NOC(=O)Nc2ccc(C)c(Cl)c2)cc1	/	/	/	/	-2
COc1ccc(C(=O)COC(=O)CNC(=O)c2ccc(C)s2)c(OC)c1	/	35*	/	19	-6
Cc1ccc(SCC(=O)Nc2ccc(Br)cc2)cc1	/	/	/	/	-19
CC1(C)CC(=O)C=C(Nc2ccccn2)C1	12	6	-2	11	-7
CCCCC(NC(=O)Cc1c(C)c2cc3c4c(oc3c(C)c2oc1=O)CCCC4)C(=O)O (stereo not given)	52*	0	3	-23	-9
CNS(=O)(=O)c1cccc(C(=O)Nc2cccnc2)c1	56*	/	-4	20	-8
O=C(CSc1ccccc1C(=O)N1CCCCC1)NCC1CCCCC1	6	7	-2	0	-7
COc1ccc(S(=O)(=O)N2CCN(Cc3ccc4c(c3)OCO4)CC2)cc1	30	/	0	7	-1
CCCC(=O)C1=C(O)C(C(=O)OC)C(C)(C)CC1=Nc1ccc(N)cc1 (stereo not given)	34	4	-6	20	0
CN1CCCC1CCNS(=O)(=O)c1ccc(Br)cc1 (stereo not given)	18	/	3	0	0
NS(=O)(=O)c1ccc(NN=C/C=C/c2ccccc2[N+](=O)[O-])cc1	/	12	/	/	48*
CC1CCN(C(=O)C2CCN(c3ncnc4c3nc3n4CCCCC3)CC2)CC1	11	28*	-3	0	-1
COc1cc(C=NO)nc(-c2ccccn2)c1	/	/	/	0	83*
Cn1cc(S(=O)(=O)N2CCCN(C(=O)c3c(F)cccc3Cl)CC2)cn1	/	/	/	/	-13
CS(=O)(=O)c1ccc(Nc2nc(C(=O)NCc3cccnc3)cs2)cc1	/	/	/	/	-5
Cc1c(C(=O)N2CCN(S(=O)(=O)c3ccc(F)cc3)CC2)oc2ccccc12	/	39*	/	-8	-10
NNc1nc(-c2ccccn2)cs1	/	/	/	/	130*
CC(=O)N1CCc2c(sc(NC(=O)c3ccc([N+](=O)[O-])o3)c2C(N)=O)C1	/	/	/	47*	/
O=C(CSc1cccc2cccnc12)N1CCCC1	-5	/	2	-24	79*
O=c1nc(NN=Cc2ccccn2)cn[nH]1	/	/	/	/	82*
O=C(COC(=O)c1ccc([N+](=O)[O-])s1)NNC(=O)c1ccccc1	/	18	/	/	22
CO[C@@](C)(CNS(=O)(=O)C1CC1)c1cccc(Cl)c1	/	/	/	/	-5
SMILES	VHR inh abs	Mtb hypoxia inh	SARS 3CLpro inh	CCHFV vOTU inh	PriA SSB inh
Cc1ccc2nc(-c3ccc(Cl)cc3)c(Cc3ccccc3C(F)(F)F)n2c1	/	/	/	14	/
Cc1ccccc1NC(=O)Nc1cc(S(N)(=O)=O)ccc1C	6	17	1	10	-4
CCCN1CCCc2cc(CCNS(=O)(=O)c3ccc(CC)cc3)ccc21	/	/	/	/	51*
NCC(=O)Nn1cnnc1CN	/	/	/	/	98*
COc1cccc(-c2sc3ccccc3c2-c2ccc(OCCN(C)C)cc2)c1	/	/	/	10	40*
CC(=O)Nc1ccc(S(=O)(=O)Nc2ccc(N3CCOCC3)cc2)cc1	10	5	-2	3	-15
CS(=O)(=O)C1=NN2C(=N)/C(=C\c3ccc(OC(=O)c4ccco4)cc3)C(=O)N=C2S1	-26	11	2	0	0
CC1=NN(c2ccc(C(F)(F)F)cn2)C(=O)C1	32	3	-1	3	45*
c1ccc(CN2CCNCC2)nc1	-7	0	-2	-11	6
